The campaign covered roughly 5,500 compounds. About 2,000 (36%) were called active. Not shown: some 18% with an inconclusive outcome. Rule as the data show it: active = normalized growth mostly below about 0.91 (no sharp cut-off); inconclusive = no clear call, values can overlap the other calls; inactive = mostly above about 0.92. The list shows a part of the results.
Assay: chemical genetic growth profiling, strain panel (AID 1159580);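 also: tested at 20 µM; growth read once vehicle control cultures reached saturation at 30 °C; 1 = growth at the plate median or of vehicle wells; lower values mean less growth of the strain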
Conditions: S. cerevisiae deletion strains, growth OD

Measured: normalized growth

CC(=O)Oc1ccc(-c2cc(=O)c3c(OC(C)=O)cc(OC(C)=O)cc3o2)cc1
inactive: locus YAL021C, strain ccr4, stronger effect = lower value 0.975 | locus YAL026C, strain drs2, stronger effect = lower value 0.947 | locus YAL030W, strain snc1, stronger effect = lower value 0.975 | locus YBL061C, strain skt5, stronger effect = lower value 0.965 | locus YBR009C, strain hhf1, stronger effect = lower value 0.96 | locus YBR023C, strain chs3, stronger effect = lower value 0.951 | locus YBR171W, strain sec66, stronger effect = lower value 0.955 | locus YBR231C, strain swc5, stronger effect = lower value 0.968 | locus YBR279W, strain paf1, stronger effect = lower value 0.974 | locus YCL011C, strain gbp2, stronger effect = lower value 0.963 | locus YCL016C, strain dcc1, stronger effect = lower value 0.974 | locus YCL061C, strain MRC1, stronger effect = lower value 0.988 | locus YCL069W, strain vba3, stronger effect = lower value 0.964 | locus YCR088W, strain abp1, stronger effect = lower value 0.966 | locus YDL005C, strain med2, stronger effect = lower value 0.977 | locus YDL040C, strain nat1, stronger effect = lower value 0.966 | locus YDR001C, strain nth1, stronger effect = lower value 0.965 | locus YDR069C, strain doa4, stronger effect = lower value 0.95 | locus YDR137W, strain rgp1, stronger effect = lower value 1 | locus YDR159W, strain sac3, stronger effect = lower value 0.935 | locus YDR195W, strain ref2 0.942 | locus YDR297W, strain sur2, stronger effect = lower value 0.976 | locus YDR334W, strain swr1, stronger effect = lower value 0.958 | locus YDR335W, strain msn5, stronger effect = lower value 0.982 | locus YDR392W, strain spt3, stronger effect = lower value 0.906 | locus YEL003W, strain gim4, stronger effect = lower value 0.961 | locus YEL037C, strain rad23, stronger effect = lower value 0.952 | locus YEL061C, strain CIN8 (second series), stronger effect = lower value 0.958 | locus YER015W, strain faa2, stronger effect = lower value 0.984 | locus YER016W, strain bim1, stronger effect = lower value 0.976 | locus YER111C, strain swi4, stronger effect = lower value 0.953 | locus YER155C, strain BEM2 (second series), stronger effect = lower value 0.957 | locus YFR010W, strain ubp6, stronger effect = lower value 0.957 | locus YGL167C, strain pmr1, stronger effect = lower value 0.965 | locus YGL173C, strain kem1, stronger effect = lower value 0.983 | locus YGL227W, strain vid30, stronger effect = lower value 0.955 | locus YGL240W, strain doc1, stronger effect = lower value 0.962 | locus YGL253W, strain hxk2, stronger effect = lower value 0.973 | locus YHR013C, strain ard1, stronger effect = lower value 0.92 | locus YHR027C, strain rpn1, stronger effect = lower value 0.982 | locus YHR142W, strain chs7, stronger effect = lower value 0.973 | locus YJL092W, strain hpr5, stronger effect = lower value 0.982 | locus YJL095W, strain BCK1 (second series), stronger effect = lower value 0.988 | locus YJL115W, strain asf1, stronger effect = lower value 0.954 | locus YJL129C, strain trk1, stronger effect = lower value 0.95 | locus YJL154C, strain vps35, stronger effect = lower value 0.961 | locus YJL164C, strain tpk1, stronger effect = lower value 0.964 | locus YJL166W, strain qcr8, stronger effect = lower value 0.971 | locus YJL187C, strain SWE1, stronger effect = lower value 0.976 | locus YKL160W, strain elf1, stronger effect = lower value 1.01 | locus YKR026C, strain gcn3, stronger effect = lower value 0.949 | locus YKR091W, strain srl3, stronger effect = lower value 0.97 | locus YLL001W, strain dnm1, stronger effect = lower value 0.997 | locus YLL026W, stronger effect = lower value 0.973 | locus YLL041C, strain sdh2, stronger effect = lower value 0.98 | locus YLR027C, strain aat2, stronger effect = lower value 0.96 | locus YLR221C, strain rsa3, stronger effect = lower value 0.958 | locus YLR258W, strain gsy2, stronger effect = lower value 0.977 | locus YLR262C, strain YPT6 (second series), stronger effect = lower value 0.999 | locus YLR320W, strain mms22, stronger effect = lower value 0.958 | locus YLR342W, strain FKS1, stronger effect = lower value 0.968 | locus YLR357W, strain rsc2, stronger effect = lower value 0.902 | locus YLR370C, strain arc18, stronger effect = lower value 0.958 | locus YLR384C, strain iki3, stronger effect = lower value 0.966 | locus YML120C, strain ndi1, stronger effect = lower value 0.967 | locus YMR058W, strain fet3, stronger effect = lower value 0.965 | locus YMR125W, strain sto1, stronger effect = lower value 0.955 | locus YMR129W, stronger effect = lower value 0.967 | locus YMR205C, strain PFK2, stronger effect = lower value 0.941 | locus YMR231W, strain pep5, stronger effect = lower value 0.975 | locus YNL071W, strain lat1, stronger effect = lower value 0.967 | locus YNL209W, strain ssb2, stronger effect = lower value 0.979 | locus YNL248C, strain rpa49, stronger effect = lower value 0.979 | locus YNL322C, strain KRE1 (second series), stronger effect = lower value 0.95 | locus YNR049C, strain mso1, stronger effect = lower value 0.953 | locus YOR001W, strain rrp6, stronger effect = lower value 0.987 | locus YOR070C, strain gyp1, stronger effect = lower value 0.977 | locus YOR080W, strain dia2, stronger effect = lower value 0.961 | locus YOR083W, strain WHI5, stronger effect = lower value 1.02 | locus YOR106W, strain vam3, stronger effect = lower value 0.986 | locus YOR265W, strain rbl2, stronger effect = lower value 0.981 | locus YOR270C, strain vph1, stronger effect = lower value 0.899 | locus YOR290C, strain snf2, stronger effect = lower value 0.899 | locus YPL051W, strain arl3, stronger effect = lower value 1 | locus YPL078C, strain atp4, stronger effect = lower value 0.984 | locus YPL106C, strain sse1, stronger effect = lower value 0.946 | locus YPL240C, strain hsp82, stronger effect = lower value 0.987
